“And” between values parts separate entries of the source, which are not always exact repeats. Equal values may be shown once. The source made the active and inactive calls.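 The calls were made as follows, unless noted: active = thallium flux through the channel raised or lowered by more than 3 SD from vehicle-only wells, actives on both sides; inactive = the rest.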
What was measured:
[1] = P. berghei load reduction in hepatocytes – cell-based, HepG2, luciferase luminescence, HepG2 viability, primary screen (AID 624349; in the data active = parasite load remaining mostly below about 12%, no sharp cut-off; inactive = mostly above about 10%;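 also: 100% = mean of DMSO negative control wells on the same plate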); conditions: P. berghei liver stage in HepG2, luciferase luminescence, concentration not given here; parasite load remaining: stronger effect = lower value; viability: measured here: HepG2 viability without parasites
[2] = signal quenchers or enhancers, Cy5 substrate/SSB – biochemical, NIH Clinical Collection, E. coli SSB, artefact control for HCV NS3 helicase inhibitor project (AID 743268; call rule not given here); conditions: Cy5-oligo bound E. coli SSB, fluorescence interference
[3] = tested on: Hepatitis C virus NS3 helicase; assay: blockers of NS3h binding to DNA – biochemical, fluorescence polarization, NIH Clinical Collection, primary screen (AID 743270; call rule not given here); conditions: NS3 helicase binding to Cy5-dT15 DNA, stronger effect = higher value, concentration not given here
[4] = target: Single-stranded DNA-binding protein (Escherichia coli (strain K12)) (UniProt P0AGE0); assay: SSB-ssDNA binding inhibitors – biochemical, fluorescence polarization, NIH Clinical Collection, counter-screen for HCV NS3 helicase inhibitor project (AID 743271; in the data active = inhibition above about 28%); conditions: E. coli SSB-DNA binding, stronger effect = higher value, concentration not given here
[5] = compounds distorting NS3 helicase fluorescence signal – biochemical, NIH Clinical Collection, artefact control for HCV NS3 helicase inhibitor project (AID 743272; call rule not given here;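 also: HCV NS3 helicase with a Cy5 labelled single stranded DNA probe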); conditions: fluorescence interference counterscreen, HCV NS3 helicase assay; stronger effect = lower value
[6] = MELAS cybrid and Rieske KO viability enhancers – cell-based, MELAS cybrids, Rieske KO mouse fibroblasts, CellTiter-Glo, primary screen (AID 1508586;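 active = mean z-score across replicates of 1.96 or higher in either the MELAS or the Rieske mutant cell line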;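 also: z relative to plate mean and SD of compound and empty wells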); conditions: low glucose
[7] = tested on: F380Y; assay: BK channel mutant inhibitors and activators – cell-based, U2OS BacMam, thallium flux, beta subunits, selectivity assay, profiling panel (AID 1259406); conditions: U2OS BacMam BK variants, at 30 µM;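 also: initial slope of Thallos dye fluorescence rise after thallium is added; log ratio against the mean of 0.3% DMSO vehicle wells on the same plate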
[8] = tested on: F380Y/beta1; assay: as above; conditions: U2OS BacMam BK variants, at 30 µM
[9] = tested on: F380Y/beta2Delta; assay: as above; conditions: U2OS BacMam BK variants, at 30 µM
[10] = tested on: F380Y/beta4; assay: as above; conditions: U2OS BacMam BK variants, at 30 µM
[11] = target: Calcium-activated potassium channel subunit alpha-1 (Homo sapiens) + Leucine-rich repeat-containing protein 26 (Homo sapiens) (UniProt Q12791+Q2I0M4); assay: as above; conditions: U2OS BacMam BK variants, F380Y/Slo1WT/gamma1, at 30 µM
Chain of Calcium-activated potassium channel subunit alpha-1 (Homo sapiens) + Leucine-rich repeat-containing protein 26 (Homo sapiens) (Q2I0M4 whole entry, looked up, one chain of several): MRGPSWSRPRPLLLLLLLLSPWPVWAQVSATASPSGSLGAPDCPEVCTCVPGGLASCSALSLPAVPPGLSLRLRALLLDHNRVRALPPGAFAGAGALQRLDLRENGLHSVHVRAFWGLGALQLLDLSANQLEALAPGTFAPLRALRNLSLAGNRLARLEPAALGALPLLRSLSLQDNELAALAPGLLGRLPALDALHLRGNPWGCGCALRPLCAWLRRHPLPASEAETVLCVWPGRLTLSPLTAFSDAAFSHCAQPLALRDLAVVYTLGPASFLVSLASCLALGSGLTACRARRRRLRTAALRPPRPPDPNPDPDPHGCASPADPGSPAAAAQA

[12] = tested on: R275C; assay: as above; conditions: U2OS BacMam BK variants, at 30 µM
[13] = tested on: R275C/beta1; assay: as above; conditions: U2OS BacMam BK variants, at 30 µM
[14] = tested on: R275C/beta2Delta; assay: as above; conditions: U2OS BacMam BK variants, at 30 µM
[15] = tested on: R275C/beta4; assay: as above; conditions: U2OS BacMam BK variants, at 30 µM
[16] = tested on: R275C/Slo1WT/beta2; assay: as above; conditions: U2OS BacMam BK variants, at 30 µM
[17] = tested on: Neuropilin-2 / VEGF-C interaction (human); assay: small molecules blocking Neuropilin-2/VEGF-C interaction – biochemical, microplate binding format, z-score (AID 743281; call rule not given here); conditions: microplate NRP2/VEGF-C binding assay; stronger effect = lower value
[18] = modulation of C. elegans fzo-1 (AID 1259413; call rule not given here;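 also: fzo-1 mutant C. elegans worms in liquid wells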); conditions: C. elegans fzo-1 modulator screen, mean read-out; stronger effect = higher value
[19] = viability loss with induced miR-34 in A549 – imaging, A549 dox-inducible miR-34, nuclei and caspase counts, primary screen (AID 1347080;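 active = compounds whose cell count with miR-34 switched on is under 0.7 times the count with it off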); conditions: A549 miR-34 inducible, Hoechst nuclei count, 48 h
[20] = galactose survival enhancers in mitochondrial complex I cybrids – cell-based, galactose medium, ATP luminescence, primary screen (AID 1645843;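 active = z-score of at least 1.8 in each of two replicates, scored against plate mean and spread of sample wells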;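 also: positive z means more ATP and so rescue of galactose-driven cybrid death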); conditions: complex I mutant cybrid cells, 72 h, stronger effect = higher value
[21] = MELAS cybrid survival, CellTiter-Glo 48 h, stronger effect = higher value
[22] = Rieske KO mouse fibroblast survival, CellTiter-Glo 72 h
[23] = stronger effect = lower value, cell number ratio, induced over uninduced
[24] = measured here: relative caspase fold change +Dox/-Dox
[25] = measured here: total cells with miR-34 induction, stronger effect = lower value
[26] = measured here: total cells without miR-34 induction

CC(=O)O[C@@]12CO[C@@H]1C[C@H](O)[C@@]1(C)C(=O)[C@H](O)C3=C(C)[C@@H](OC(=O)[C@H](O)[C@@H](NC(=O)OC(C)(C)C)c4ccccc4)C[C@](O)([C@@H](OC(=O)c4ccccc4)[C@H]21)C3(C)C
76.2%: viability [1]
active: log fold change Tl+ flux [13] 0.104
0.54: z-score [6, 22]
inactive: parasite load remaining [1] 78.3% | fluorescence ratio [2] 0.95 | inhibition [3] 5.15% | inhibition [4] 9.14% | fluorescence ratio [5] 0.93 | z-score [6, 21] -2.05 | log fold change Tl+ flux [7] -0.0323 | log fold change Tl+ flux [8] -0.0744 | log fold change Tl+ flux [9] -0.0313 | log fold change Tl+ flux [10] -0.0802 | log fold change Tl+ flux [11] -0.035 | log fold change Tl+ flux [12] -0.041 | log fold change Tl+ flux [14] 0.0412 | log fold change Tl+ flux [15] 0.0296 | log fold change Tl+ flux [16] 0.000404

COc1cc(N)c(Cl)cc1C(=O)N[C@@H]1CCN(CCCOc2ccc(F)cc2)C[C@@H]1OC
57.3%: viability [1]
6860: cell count [19, 26]
inactive: parasite load remaining [1] 13.5% | fluorescence ratio [2] 1 | inhibition [3] -2.77% | inhibition [4] -0.1% | fluorescence ratio [5] 0.96 | z-score [17] -0.527 | mean signal [18] 277 | fold change [19, 23] 0.991 | z-score [20] -0.47 | log fold change Tl+ flux [7] 0.00662 | log fold change Tl+ flux [9] 0.0148 | log fold change Tl+ flux [11] -0.0526 | log fold change Tl+ flux [12] 0.0357 | log fold change Tl+ flux [13] -0.0487 | log fold change Tl+ flux [14] 0.039
6800: cell count [19, 25]
0.684: fold change [19, 24]

CC1(C)O[C@@H]2C[C@H]3[C@@H]4C[C@H](F)C5=CC(=O)C=CC5(C)[C@@]4(F)[C@@H](O)CC3(C)C2(C(=O)CO)O1 (some centres undefined)
inactive: mean signal [18] 256

CO/N=C(/C(=O)NC1C(=O)N2C(C(=O)O)=C(COC(C)=O)CSC12)c1csc(N)n1 (centres undefined)
inactive: mean signal [18] 238

COCC1=C(C(=O)OC(C)OC(=O)OC(C)C)N2C(=O)[C@@H](NC(=O)C(=NOC)c3csc(N)n3)[C@H]2SC1 (some centres undefined)
70.5%: viability [1]
inactive: parasite load remaining [1] 83.9% | fluorescence ratio [2] 0.97 | inhibition [3] 1.98% | inhibition [4] -0.1% | fluorescence ratio [5] 1 | log fold change Tl+ flux [7] 0.0206 | log fold change Tl+ flux [8] 0.0461 | log fold change Tl+ flux [9] 0.0192 | log fold change Tl+ flux [10] 0.0327 | log fold change Tl+ flux [11] 0.0109 | log fold change Tl+ flux [12] 0.00217 | log fold change Tl+ flux [13] -0.0216 | log fold change Tl+ flux [14] 0.0293 | log fold change Tl+ flux [15] 0.0115 | log fold change Tl+ flux [16] 0.0178

CC12C=CC(=O)C=C1CC[C@@H]1[C@@H]2C(=O)CC2(C)[C@H]1CC[C@]2(O)C(=O)CO (some centres undefined)
inactive: mean signal [18] 237

CC(=O)OCC(=O)[C@@]1(O)CC[C@H]2[C@@H]3CCC4=CC(=O)CCC4(C)[C@H]3C(=O)CC21C (some centres undefined)
inactive: mean signal [18] 237

CN(C)CC/C=C1/c2ccccc2COc2ccccc21
9460 and 10600: cell count [19, 26]
inactive: parasite load remaining [1] 72.1% and 22.2% and 49.1% | fluorescence ratio [2] 0.97 | inhibition [3] -1.98% | inhibition [4] -0.1% | fluorescence ratio [5] 0.93 | z-score [17] -0.308 | fold change [19, 23] 0.906 and 0.927 | z-score [20] -0.705 | log fold change Tl+ flux [11] 0.0355 | log fold change Tl+ flux [12] 0.0343 | log fold change Tl+ flux [13] 0.0624 | log fold change Tl+ flux [14] 0.0478
73% and 104% and 60.2%: viability [1]
8570 and 9810: cell count [19, 25]
1.31 and 1.98: fold change [19, 24]
active: log fold change Tl+ flux [7] 0.124 | log fold change Tl+ flux [9] 0.0845

CCN(CC)CCOc1ccc(C(=C(Cl)c2ccccc2)c2ccccc2)cc1
2.63 and 0.76: fold change [19, 24]
inactive: parasite load remaining [1] -4.11% | inhibition [3] -10.4% | inhibition [4] 0.29% | fluorescence ratio [5] 0.97 | fold change [19, 23] 1.09 and 0.932 | z-score [6, 21] -0.453 | z-score [20] -1.52 | log fold change Tl+ flux [7] 0.00267 | log fold change Tl+ flux [9] 0.0152 | log fold change Tl+ flux [10] -0.059 | log fold change Tl+ flux [12] 0.0156 | log fold change Tl+ flux [13] 0.0697 | log fold change Tl+ flux [14] -0.00533
-0.778: z-score [6, 22]
3.72%: viability [1]
4620 and 8110: cell count [19, 26]
active: fluorescence ratio [2] 0.76 | log fold change Tl+ flux [8] -0.533 | log fold change Tl+ flux [15] 0.493 | log fold change Tl+ flux [16] -0.157
5020 and 7560: cell count [19, 25]

C=CC1=C(C(=O)O)N2C(=O)[C@@H](NC(=O)C(=NOCC(=O)O)c3csc(N)n3)[C@H]2SC1
69.9%: viability [1]
inactive: parasite load remaining [1] 68.9% | fluorescence ratio [2] 1.01 | fluorescence ratio [5] 0.95 | log fold change Tl+ flux [7] 0.0111 | log fold change Tl+ flux [8] -0.0102 | log fold change Tl+ flux [9] 0.02 | log fold change Tl+ flux [10] 0.0293 | log fold change Tl+ flux [12] -0.011 | log fold change Tl+ flux [13] -0.021 | log fold change Tl+ flux [14] 0.0194 | log fold change Tl+ flux [15] 0.0168 | log fold change Tl+ flux [16] 0.00126
active: inhibition [3] 27.7% | inhibition [4] 94.9% | log fold change Tl+ flux [11] 0.111

C[C@@H]1C[C@H]2[C@@H]3CCC4=CC(=O)C=CC4(C)[C@@]3(F)[C@@H](O)CC2(C)[C@@]1(O)C(=O)CO (some centres undefined)
inactive: mean signal [18] 285
